Common to all, as to experiment: NCI-60 one-dose screen, 48 h (100 = growth as untreated, 0 = no growth, -100 = all killed)
Experiment [1] relates to NCI-H23 lung. To be noted: 10 µM unless noted.
Experiment [2] has as its system NCI-H226 lung.
The subject of experiment [3] is HOP-62 NSCLC.
For experiment [4], the system named is NCI-H460 lung.
The test system of experiment [5] is HOP-92 NSCLC.
Experiment [6] has as its system NCI-H522 lung.
Experiment [7] concerns A549/ATCC NSCLC.
For experiment [8], the system named is 786-0 renal.
For experiment [9], the system named is COLO 205 colon. To be noted: 10 µM unless noted.
In experiment [10] the test system is NCI-H322M lung.

Our source for the growth values is PubChem BioAssay (NCI).

Where “and” joins values, the source holds several entries; their conditions need not be identical. Equal values may be shown once. Compounds without any hit were thinned out: in the full panel of roughly 83,000, 20% have a hit.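 The test compound was applied at a single concentration to cells in 96-well plates for 48 hours, and percent growth was recorded.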 Calls of active or inactive are those of the source. How the source made its calls: active means growth percent below 10; inactive means the rest.

Turning to `Cc1cccc(/C=C\C(=O)c2ccc(Cl)cc2)c1`, the growth is 93.9% (inactive) and 102% (inactive) in experiment [1]; 112% (inactive) and 100% (inactive) in experiment [2] (10 µM unless noted); 109% (inactive) and 113% (inactive) in experiment [3] (10 µM unless noted); 110% (inactive) and 102% (inactive) in [4] (10 µM unless noted); 82.3% (inactive) in [5] (10 µM unless noted); 94.2% (inactive) in experiment [6] (10 µM unless noted). For the same molecule, the growth in experiment [7] (10 µM unless noted) was 88.8% (inactive) and 85.8% (inactive); in [8] (10 µM unless noted), 82% (inactive) and 74.2% (inactive); in experiment [9] it was 121% (inactive) and 111% (inactive).

Regarding `O=[N+]([O-])c1ccc(N/N=C\c2cc(Br)ccc2O)nc1`, the growth in experiment [1] is 20.7% (inactive) and 14.2% (inactive); in experiment [2] (10 µM unless noted) it was 91.4% (inactive) and 55.4% (inactive); in [3] (10 µM unless noted) it was 12.2% (inactive) and 34.9% (inactive); in [4] (10 µM unless noted), 2.22% (active) and 0.392% (active); in [5] (10 µM unless noted), 37.9% (inactive); in [7] (10 µM unless noted), 21.4% (inactive). The growth in [8] (10 µM unless noted) is 25.6% (inactive) and 35% (inactive); in [9], 22.9% (inactive) and 43.4% (inactive).

`COc1cc(C(=O)N/N=C/c2ccc(N(C)C)cc2)cc(OC)c1OC`: the growth in [1] is 19.4% (inactive); in experiment [2] (10 µM unless noted), 71.9% (inactive); in experiment [3] (10 µM unless noted), 49% (inactive); in [4] (10 µM unless noted), 3.54% (active); in experiment [5] (10 µM unless noted), 46.8% (inactive); in [7] (10 µM unless noted), 18.4% (inactive). Further, the growth was 42.2% (inactive) in experiment [8] (10 µM unless noted) and -25.7% (active) in experiment [9].

With `CO/N=C/C=C\C(=O)N/C=C/C[C@H]1/C=C/[C@H](O)/C=C\C=C\c2cccc(O)c2C(=O)O1`, the growth in [2] (10 µM unless noted) was -81.9% (active) and -73.8% (active); in [10] (10 µM unless noted), 42.8% (inactive) and 51.7% (inactive); in [3] (10 µM unless noted), 19.5% (inactive) and 17.4% (inactive); in experiment [4] (10 µM unless noted) it was 16.9% (inactive) and 8.82% (active); in experiment [5] (10 µM unless noted), 23.9% (inactive) and -9.99% (active); in experiment [6] (10 µM unless noted), 28.1% (inactive) and 15% (inactive). Also, the growth is 18.1% (inactive) and 12% (inactive) in [7] (10 µM unless noted); 24.2% (inactive) and 18.7% (inactive) in experiment [8] (10 µM unless noted); 15.2% (inactive) and 14.3% (inactive) in [9].

With `CC1=C(/C=C/C(C)=C/C=C/C(C)=C/C(=O)Nc2ccc(O)cc2)C(C)(C)CCC1`, the growth was 74.3% (inactive) in [2] (10 µM unless noted); 101% (inactive) in [10] (10 µM unless noted); 88.6% (inactive) in [3] (10 µM unless noted); 27.7% (inactive) in [4] (10 µM unless noted); 103% (inactive) in experiment [5] (10 µM unless noted); -47.6% (active) in experiment [6] (10 µM unless noted). In addition, the growth in experiment [7] (10 µM unless noted) is 55.9% (inactive); in experiment [8] (10 µM unless noted) it was 52.8% (inactive); in [9], 38.6% (inactive).

Turning to `CC(/C=N/N1C(=O)c2ccccc2C1=O)c1ccccc1` (centres undefined), the growth in experiment [1] was 108% (inactive); in [2] (10 µM unless noted), 90.6% (inactive); in experiment [3] (10 µM unless noted), 112% (inactive); in [4] (10 µM unless noted), 108% (inactive); in experiment [6] (10 µM unless noted) it was 104% (inactive); in experiment [7] (10 µM unless noted), 88.3% (inactive). Also, the growth is 102% (inactive) in [8] (10 µM unless noted) and 114% (inactive) in experiment [9].

With `COc1ccc(Cl)cc1C(=O)NCCc1ccc(S(=O)(=O)NC(=O)NC2CCCCC2)cc1`, the growth in experiment [2] (10 µM) is 101% (inactive) and 97.4% (inactive); in experiment [2] (100 µM) it was 62.4% (inactive); in [10] (10 µM), 96.2% (inactive); in experiment [10] (100 µM) it was 88.5% (inactive); in experiment [4] (10 µM), 103% (inactive) and 114% (inactive); in experiment [4] (100 µM) it was 72.2% (inactive). In addition, the growth in experiment [5] (10 µM) is 74% (inactive) and 95.5% (inactive); in experiment [5] (100 µM), 63.6% (inactive); in [6] (10 µM), 97% (inactive); in experiment [6] (100 µM), 54.1% (inactive); in experiment [7] (10 µM) it was 99.8% (inactive) and 103% (inactive); in experiment [7] (100 µM) it was 57.9% (inactive). Further, the growth in [8] (10 µM) is 107% (inactive) and 98.6% (inactive); in experiment [8] (100 µM), 75.5% (inactive); in [9] it was 117% (inactive) and 112% (inactive).

With `N#C/C(=C/c1c(O)ccc2ccccc12)C(N)=O`, the growth in experiment [1] was 87.1% (inactive); in [2] (10 µM unless noted), 89% (inactive); in experiment [3] (10 µM unless noted) it was 81.1% (inactive); in [4] (10 µM unless noted) it was 103% (inactive); in experiment [6] (10 µM unless noted), 76.4% (inactive); in experiment [7] (10 µM unless noted), 107% (inactive). Also, the results for the growth in [8] (10 µM unless noted) and in experiment [9] were 83.6% (inactive) and 105% (inactive), respectively.

Take `O=C(CCc1ccc(O)cc1)N/N=C/c1cc(Br)ccc1O`: the growth in [2] (10 µM unless noted) is 95.1% (inactive); in [10] (10 µM unless noted), 38.9% (inactive); in experiment [3] (10 µM unless noted) it was 62.7% (inactive); in experiment [4] (10 µM unless noted) it was 29.7% (inactive); in [5] (10 µM unless noted), 80.7% (inactive); in experiment [6] (10 µM unless noted), 77.5% (inactive). The results for the growth in experiment [7] (10 µM unless noted), in experiment [8] (10 µM unless noted) and in [9] were 47.6% (inactive), 42% (inactive) and 92% (inactive), respectively.

For the molecule `CN1C(=O)C(N=Nc2ccc([N+](=O)[O-])cc2)SC1=S` (centres undefined), the growth in experiment [1] was 64.1% (inactive) and 43.7% (inactive); in experiment [2] (10 µM unless noted) it was 80.9% (inactive) and 70.3% (inactive); in experiment [4] (10 µM unless noted), 37.7% (inactive) and 45.3% (inactive); in experiment [5] (10 µM unless noted), 61.2% (inactive) and 62.9% (inactive); in experiment [6] (10 µM unless noted) it was 52.9% (inactive) and 68.1% (inactive); in experiment [7] (10 µM unless noted), 71% (inactive) and 76.3% (inactive). For the same molecule, the growth was 70.2% (inactive) and 75.1% (inactive) in experiment [8] (10 µM unless noted); 67% (inactive) and 74.4% (inactive) in [9].

On to `C[N+](C)(C)CN1C(=O)c2ccccc2C1=O`, for which the growth in experiment [1] was 105% (inactive); in experiment [2] (10 µM unless noted), 112% (inactive); in [3] (10 µM unless noted), 96% (inactive); in experiment [4] (10 µM unless noted) it was 105% (inactive); in experiment [6] (10 µM unless noted), 90.9% (inactive); in [7] (10 µM unless noted), 99.8% (inactive). The growth in experiment [8] (10 µM unless noted) and in experiment [9] was 104% (inactive) each time.

For `CN1CCN(CCC=C2c3ccccc3Sc3ccc(S(=O)(=O)N(C)C)cc32)CC1`, the growth in experiment [2] (10 µM unless noted) is 111% (inactive) and 108% (inactive); in [10] (10 µM unless noted), 66.9% (inactive) and 77.2% (inactive); in experiment [3] (10 µM unless noted), 75.9% (inactive) and 83.8% (inactive); in experiment [4] (10 µM unless noted), 82.7% (inactive) and 82% (inactive); in experiment [5] (10 µM unless noted), 29.4% (inactive); in experiment [6] (10 µM unless noted), 44.2% (inactive) and 58.5% (inactive). Further, the growth in [7] (10 µM unless noted) was 69.3% (inactive) and 79.6% (inactive); in [8] (10 µM unless noted) it was 41.6% (inactive) and 58.5% (inactive); in [9] it was -83.1% (active) and 44% (inactive).

Turning to `CCN(CC)CCc1nc(-c2ccccc2)no1`, the growth is 85.8% (inactive) and 104% (inactive) in [2] (10 µM unless noted); 100% (inactive) and 102% (inactive) in [10] (10 µM unless noted); 65.2% (inactive) and 98.6% (inactive) in experiment [3] (10 µM unless noted); 102% (inactive) and 113% (inactive) in [4] (10 µM unless noted); 81.5% (inactive) and 109% (inactive) in experiment [5] (10 µM unless noted); 88.5% (inactive) in experiment [6] (10 µM unless noted). Further, the growth in experiment [7] (10 µM unless noted) is 97.5% (inactive) and 103% (inactive); in experiment [8] (10 µM unless noted) it was 89.5% (inactive) and 101% (inactive); in experiment [9] it was 109% (inactive).

On to `CC(=O)Nc1cccc2c1CCCC2`, for which the growth is 98% (inactive) and 96.3% (inactive) in experiment [1]; 98.9% (inactive) and 98.7% (inactive) in experiment [2] (10 µM unless noted); 91.8% (inactive) and 84% (inactive) in experiment [3] (10 µM unless noted); 96.5% (inactive) and 80.8% (inactive) in experiment [5] (10 µM unless noted); 63.6% (inactive) and 88.1% (inactive) in experiment [7] (10 µM unless noted); 95.8% (inactive) and 96.6% (inactive) in [8] (10 µM unless noted). The growth in experiment [9] was 109% (inactive) and 101% (inactive).

For `CC#C[C@]1(O)CC[C@H]2[C@@H]3CCC4=CC(=O)CCC4=C3[C@@H](c3ccc4c(c3)OCO4)C[C@@]21C`, the growth in experiment [2] (10 µM) is 85.2% (inactive); in [2] (100 µM) it was -21.7% (active); in experiment [10] (10 µM) it was 90% (inactive); in [10] (100 µM), 7.01% (active); in experiment [3] (10 µM), 81.3% (inactive); in [3] (100 µM), -15.3% (active). The growth in experiment [4] (10 µM) is 90.5% (inactive); in experiment [4] (100 µM) it was -45.9% (active); in [5] (10 µM) it was 66.1% (inactive); in [5] (100 µM) it was -33.2% (active); in [6] (10 µM), 62.4% (inactive); in experiment [6] (100 µM) it was -37.9% (active). Moreover, the growth in experiment [7] (10 µM) is 66.7% (inactive); in [7] (100 µM), -19.7% (active); in experiment [8] (10 µM), 69.5% (inactive); in [8] (100 µM), -30.5% (active); in [9] it was 101% (inactive).

On to `O=c1c2ccccc2nc2n1Cc1nc3ccccc3c(=O)n1C2`, for which the growth in experiment [1] is 92.2% (inactive) and 100% (inactive); in experiment [2] (10 µM unless noted), 89.5% (inactive) and 97.8% (inactive); in experiment [3] (10 µM unless noted), 114% (inactive) and 105% (inactive); in [4] (10 µM unless noted) it was 95.1% (inactive) and 101% (inactive); in experiment [5] (10 µM unless noted), 95.3% (inactive) and 114% (inactive); in [7] (10 µM unless noted), 102% (inactive) and 100% (inactive). Moreover, the growth in [8] (10 µM unless noted) is 103% (inactive) and 104% (inactive); in experiment [9], 111% (inactive) and 130% (inactive).
